In PubChem BioAssay (NCI):
Compounds without any hit were thinned out: in the full panel of roughly 79,000, 15% have a hit. Unmarked numbers belong to inactive results. Calls of active or inactive are those of the source. Cut-off read from the data, not from the text of the source: active = growth inhibition above about 70%; inactive = the rest.

Assay: NCI Yeast Anticancer Drug Screen. Data for the rad14 strain (AID 159);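 note: 0% = growth of vehicle-treated control cultures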
Conditions: S. cerevisiae rad14 strain growth inhibition, active compounds read high
Experimental: Growth inhibition of yeast strains with defined genetic alterations is measured as a screen for potential anti-cancer activity. Selected strains with alterations in DNA damage repair or cell cycle control were exposed to compounds and growth inhibition was measured relative to vehicle treated controls. The strain used in this assay is rad14

SMILES | growth inhibition (at 1.2 µM) [%] | growth inhibition (at 3.7 µM) | growth inhibition (at 11.0 µM) | growth inhibition (at 33.0 µM) | growth inhibition (at 100.0 µM)
CC(/C=C/c1ccc2c(c1)OCO2)[N+](=O)[O-] (stereo not given) | 18 | 61% | 100% (active) | 99% (active) | 100% (active)
Cc1ccc(NC(=O)/C(Cl)=C(\Cl)C(=O)O)cc1C | 3 | 6% | 26% | 99% (active) | 99% (active)
C[C@H](CCC(=O)NN)[C@H]1CC[C@H]2[C@@H]3CC[C@@H]4C[C@H](O)CC[C@]4(C)[C@H]3CC[C@]12C | 0 | -3% | 0% | -5% | 12%
Cc1c(Cl)ccc2c1S(=O)(=O)c1cccc(Cl)c1-2 | 2 | 6% | 2% | 5% | 5%
S=C(Nc1ccc(Cl)c(Cl)c1)SCc1ccc2c(c1)OCO2 | 4 | 54% | 100% (active) | 99% (active) | 96% (active)
Oc1cccc2c(Cl)ccnc12 | 37 | 99% (active) | 99% (active) | 96% (active) | 98% (active)
Cc1ccc(CSC(N)=Nc2ccccc2)cc1C | -22 | -14% | -17% | 10% | 64%
c1ccc2c(c1)C(=NCCCN1CCCCCC1)c1cccn1-2 | -15 | -3% | -2% | 4% | 98% (active)
